# Reference: PubChem BioAssay (Tox21)
# Records with an inconclusive call do not appear. A number with no mark means an inactive call. Activity calls are given as the source filed them. Calls follow the shape of the dose curve; as a rule, active = well fitted inhibition curve with a large enough effect in the repeat runs; inconclusive = weak or mixed curves; inactive = no such curve, though single readings can be large or run the other way.
# Molecular target: Cytochrome P450 2C19 (Homo sapiens) (UniProt P33261)
# Test: Cytochrome P450 Family 2 Subfamily C Member 19 (CYP2C19) small molecule antagonists: luciferase reporter qHTS assay (AID 1671197); also: nearly all actives have a fitted effect of over 65% in size
# Conditions: P450-Glo CYP2C19 enzyme, luciferin luminescence, 1 h; series mostly up to 115 µM; activity change, negative = inhibition: at the top concentration
# Text: National Center for Advancing Translational Sciences [NCATS]
# U.S. Environmental Protection Agency [EPA]
# National Institutes of Environmental Health Sciences [NIEHS]
# National Toxicology Program [NTP]
# U.S. Food and Drug Administration [FDA]
# Cytochrome P450 (CYP) enzymes are membrane-bound hemeproteins that play a key role in metabolism of drugs and xenobiotics. Evaluation of the effect of chemicals on CYP isozymes is useful to minimize the adverse drug reactions and toxicities in drug development process. Tox21 chemicals were tested for their effect on CYP enzyme activities by using P450-Glo (TM) screening systems (Promega Corporation, Madison, WI). These systems provide a luminescent method containing proluciferin substrates and are converted to luciferin products by CYP isozymes. The luciferin products formed are detected with a luciferin detection reagent, and the amount of light produced is proportional to CYP activity. P450-Glo (TM) CYP2C19 screening system (Catalog. No. V9880) was used to detect the compounds that interfere in CYP2C19 activity. The positive control compound used for CYP2C19 assay is ketoconazole (Sigma-Aldrich, St. Louis, MO).
# Tox21 Assay Protocol Summary:
# Two ul of enzyme-substrate mix was dispensed into medium binding white/solid 1536-well plates (Greiner Bio-One North America Inc., Monroe, NC) using a BioRaptr Flying Reagent Dispenser (FRD, Beckman Coulter, Brea, CA). Compounds dissolved in DMSO and positive control (ketoconazole) were transferred to the assay plates at 23 nl using a Pintool station (Wako, San Diego, CA). The assay plates were incubated at room temperature for 10 min. Then 2 ul of NADPH regeneration solution was added to each well of the assay plates using an FRD and incubated at 37C for 1 h. The reaction was stopped by adding 4 ul of detection reagent using an FRD and after 20 min incubation at room temperature the luminescence signal was measured using a ViewLux plate reader (Perkin Elmer, Shelton, CT). Data were expressed as relative luminescence units.
# % is scaled to controls: 0 for no effect and ±100 for the full control effect; potency is read from the fitted curve at half-maximal effect.
# Sequence of Cytochrome P450 2C19 (Homo sapiens) (P33261 whole entry, looked up): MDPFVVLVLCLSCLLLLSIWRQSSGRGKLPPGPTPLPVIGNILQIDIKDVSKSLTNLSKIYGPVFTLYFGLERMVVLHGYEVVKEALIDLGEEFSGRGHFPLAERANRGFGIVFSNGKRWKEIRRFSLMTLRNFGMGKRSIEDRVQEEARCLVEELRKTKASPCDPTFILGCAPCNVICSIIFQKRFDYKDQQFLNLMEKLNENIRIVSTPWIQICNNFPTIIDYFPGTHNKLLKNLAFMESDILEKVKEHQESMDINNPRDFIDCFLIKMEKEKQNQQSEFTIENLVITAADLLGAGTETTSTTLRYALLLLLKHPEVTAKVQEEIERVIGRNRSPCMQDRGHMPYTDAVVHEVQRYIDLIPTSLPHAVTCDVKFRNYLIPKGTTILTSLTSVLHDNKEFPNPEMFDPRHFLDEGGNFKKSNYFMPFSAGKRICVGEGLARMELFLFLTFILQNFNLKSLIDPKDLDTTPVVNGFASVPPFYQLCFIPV
SMILES,"activity change, negative = inhibition",Potency
CC(C)(O)c1ccc(C(C)(C)O)cc1,5.81%,
COC(=O)c1c(C)cc(O)c(C)c1O,,7.96 µM (active)
CN(C)CCc1c[nH]c2ccc(C[C@H]3COC(=O)N3)cc12,23.4% [at 52.9 µM],
COC(=O)c1ccc(C(=O)O)cc1,-9.68%,
NC[C@H]1O[C@H](O[C@H]2[C@H](O)[C@@H](O[C@H]3O[C@H](CO)[C@@H](O)[C@H](N)[C@H]3O)[C@H](N)C[C@@H]2N)[C@H](N)[C@@H](O)[C@@H]1O,39.5% [at 23.6 µM],
CCCCCCCCC1CO1 (stereo not given),13%,
CNC(=O)c1c(I)c(NC(C)=O)c(I)c(C(=O)O)c1I,19.5% [at 52.9 µM],
CC(=O)OC1CCC(C(C)(C)C)CC1 (stereo not given),12.3%,
CCO[Si](CC(C)C)(OCC)OCC,,35.6 µM (active)
CC/C=C/CCCCCCCCCCOC(C)=O,18.6%,
CCCCCCCC(=O)N(C)C,-16.1%,
COc1cc(NS(=O)(=O)c2ccc(N)cc2)ncn1,19.7% [at 52.9 µM],
N#Cc1cc(NC(=O)C(=O)O)c(Cl)c(NC(=O)C(=O)O)c1,1.03% [at 52.9 µM],
CCN(CC)CC,,59.4 µM (active)
CCOC(=O)CC,-4.61%,
CCCCCCCCCCCC(C)=O,-14%,
CCCCCCC(=O)c1ccccc1,4.39%,
CCOC(=O)CN1CCCC1=O,11.9% [at 52.9 µM],
CCCOc1ccc(C(=O)OCCN(CC)CC)cc1N,11.8% [at 52.9 µM],
CC1(C)C(=O)C(C)(C)C1=O,18.6%,

SMILES,"activity change, negative = inhibition",Potency
C/C=C(\C)C=O,-27.3%,
CCN1CCN(C(=O)N[C@@H](C(=O)N[C@@H]2C(=O)N3[C@@H]2SC(C)(C)[C@H]3C(=O)O)c2ccccc2)C(=O)C1=O,13.2% [at 52.9 µM],
CC(C)OCCO,-13.2%,
CCC(C)c1nccnc1OC (stereo not given),-1.28%,
CCN(CC)CC(=O)Oc1ccc(NC(C)=O)cc1,22.5% [at 52.9 µM],
CN(C)CCc1c[nH]c2ccc(CS(=O)(=O)N3CCCC3)cc12,17.6% [at 52.9 µM],
CCC(C)SSC(C)CC (stereo not given),-17.8%,
CCCCCCCCCCCCCCCCN(C)C,-5.94% [at 10.5 µM],
CC(O)C(CO)C(C)O (stereo not given),,80.6 µM (active)
N=C(N)N1CCc2ccccc2C1,22.1% [at 10.5 µM],
CC(C)(C)C(=O)CCc1ccc(Cl)cc1,,7.1 µM (active)
CCO/C=C1\N=C(c2ccccc2)OC1=O,,79.4 µM (active)
Cc1nc2ccc(Cl)cc2[nH]1,,39.8 µM (active)
Cc1ccc(S(=O)(=O)NC(=O)NN2CC3CCCC3C2)cc1 (stereo not given),-13.9% [at 52.9 µM],
O=C(O)/C=C(\CC(=O)O)C(=O)O,23.9% [at 52.9 µM],
CCCC[O][Al]([O]CCCC)[O]CCCC,-1.69%,
O=C(c1ccccc1)c1cccc(O)c1,,22.8 µM (active)
O=P(O)(O)C(O)(Cc1cccnc1)P(=O)(O)O,5.62% [at 52.9 µM],
N=C(N)S(=O)O,-6.56%,
C=C(C)C(=O)OCCCC,-10.5%,
